Data taken from PubChem BioAssay AID504834 (National Center for Advancing Translational Sciences (NCATS), 2011).
The whole screen tested about 320,000 compounds, of which about 22,000 (6.9%) were called active. Where a call stands in place of a potency, no number is given. About 27% were inconclusive and are not listed. This is one part of a sample in which actives are shown more often than they occur. The call rests on the fitted dose curve; in most records, active means well fitted inhibition curve with a large enough effect; inconclusive means small, poorly fitted or top-dose-only effect, or another doubt; inactive means no such curve, though single readings can be large or run the other way.

Experiment: Primary qHTS for delayed death inhibitors of the malarial parasite plastid, 96 hour incubation
Settings: P. falciparum luciferase reporter growth; series mostly up to 28.7 µM
Procedure, shortened: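 Cell-based qHTS: luciferase-tagged P. falciparum in erythrocytes (2% hematocrit, 0.05% parasitemia final) incubated with compounds for 96 hours, 37 C, 5% CO2; luciferase detection reagent then added and luminescence measured.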
Potency means the concentration at half of the fitted maximal effect.

SMILES | Potency
O=C(CCc1ccccc1)Nc1cccc(-c2nnc(-c3ccco3)o2)c1 | inactive
CCN(CC)c1ccc(/C=N/NC(=O)CNC(=O)c2cccs2)cc1 | inactive
COc1ccc(NC(=O)COC(=O)c2n[nH]c3ccccc23)c(OC)c1 | inactive
Cc1ccc(C)c(OCc2cc(C(=O)N3CCN(c4cnccn4)CC3)no2)c1 | inactive
COc1ccc(S(=O)(=O)Nc2ccccc2C(=O)N2CCCC2)cc1C | inactive
CCOC(=O)CN(C)S(=O)(=O)c1ccc(-c2cc(C(=O)OC)sc2C(F)(F)F)cc1 | inactive
O=C(COC(=O)Cc1ccc(F)cc1)Nc1cc(S(=O)(=O)N2CCOCC2)ccc1N1CCCC1 | inactive
O=C(NC1CCCC1)C(=O)c1c[nH]c2ccccc12 | inactive
CCN(CC(=O)Nc1ccc(NC(C)=O)cc1)C(=O)C1CC(=O)N(Cc2ccc(C)cc2)C1 (stereo not given) | inactive
Cc1ccc(NC(=O)CSc2nn3c(=O)c(C)nnc3s2)cc1Cl | 9.28 µM (active)
NS(=O)(=O)c1ccc(NC(=O)/C=C/c2ccccc2Cl)cc1 | 10.4 µM (active)
CCN(CC)C(=O)c1nc[nH]c1C(=O)N(C)Cc1ccccc1 | inactive
CC(C)(C)c1ccc(C(=O)N2CCC(C(=O)N3CCCCC3)CC2)cc1 | inactive
CCC1=Nc2cc(C(=O)NCCCN3CCOCC3)ccc2Sc2ccc(Br)cc21 | inactive
CCCN1CCN(CCCNC(=O)CN2C(=O)COc3ccccc32)CC1 | inactive
CCOC(=O)C1=C(N)N(c2ccc(C)cc2)C2=C(C(=O)CCC2)C1c1cccs1 (stereo not given) | 3.7 µM (active)
CC(NC(=O)CCCC1CCCCC1)c1ccc(S(N)(=O)=O)cc1 (stereo not given) | inactive
COc1ccc(C2CC(=O)NC(=O)C2)cc1 | inactive
O=C(COC(=O)CCc1nc2ccccc2c(=O)[nH]1)Nc1ccc(N2CCOCC2)cc1 | inactive
CCCc1cc(=O)[nH]c(SCC(=O)c2c(N)n(CC(C)C)c(=O)n(C)c2=O)n1 | inactive
CC(=O)n1cc([C@@H]2C=C(C(=O)N3CCN(Cc4ccc5c(c4)OCO5)CC3)O[C@H](OCc3ccc(CO)cc3)C2)c2ccccc21 | 1.65 µM (active)
O=S(=O)(Nc1cccc(-n2cnnn2)c1)c1cnc(Cl)c(Cl)c1 | inactive
O=C(Nc1nnc(C2CC2)s1)c1cc(Cl)sc1Cl | inactive
CCN(CC)CCC(c1ccc2c(c1)OCO2)c1c(OC)cc(OC)c2c(-c3ccccc3)cc(=O)oc12 (stereo not given) | 5.22 µM (active)
CCOC(=O)C1=NN(c2ccc(Cl)cc2)/C(=C/C2=NCCc3cc(OC)c(OC)cc32)S1 | 4.15 µM (active)

SMILES | Potency
CN1c2ccc([N+](=O)[O-])cc2C(C)(C)C12C=Cc1cc(C(=O)O)ccc1O2 (stereo not given) | inactive
CCN(CC)CCN(C(=O)c1ccc(S(=O)(=O)N2CCOCC2)cc1)c1nc2cc3c(cc2s1)OCCO3 | inactive
CN(C(=O)COC(=O)CCCc1c[nH]c2ccccc12)c1c(N)n(Cc2ccccc2)c(=O)[nH]c1=O | inactive
O=C(NC(Cc1ccccc1)C(=O)O)/C(=C\c1ccccc1)NC(=O)c1ccco1 (stereo not given) | inactive
Cc1ccc(CNC(=O)C(=O)c2cn(CC(=O)N3CCOCC3)c3ccccc23)cc1 | inactive
O=C(CSCc1ccccc1)Nc1ccccc1 | inactive
CCN(CC)CCCNC(=O)c1cc2c(=O)[nH]c3ccc(C)cc3c2s1 | inactive
O=c1oc2c(CN3CCCCC3)c(O)ccc2c2c1CCCCC2 | 10.4 µM (active)
CCC(=O)c1cn(CCOc2ccccc2OC)c2ccccc12 | 13.1 µM (active)
Cc1sc2ncn(CC(=O)NCCCC(=O)NCc3ccc(F)cc3)c(=O)c2c1C | inactive
COc1ccc(C(C)NC(=S)NC2CCCCC2)cc1OC (stereo not given) | 10.4 µM (active)
COc1ccc(Cn2c(-c3ccc(Cl)cc3)c[n+]3ccccc23)cc1 | 0.117 µM (active)
COc1cccc(N2CCN(CC(=O)Nc3ccnn3C3CCCC3)CC2)c1 | inactive
CCOCCCNC(=O)c1ccc(CS(=O)(=O)c2cccc(C(F)(F)F)c2)o1 | inactive
CSc1ncccc1C(=O)NCc1ccccc1Cl | inactive
COC(=O)c1ccc([C@@H](O)[C@H](C)C(=O)CC(=O)OC(C)(C)C)cc1 | inactive
COc1ccc(CNC(=O)CCCn2nc(C)c([N+](=O)[O-])c2C)cc1 | inactive
O=C(CSc1ncn[nH]1)Nc1nc(-c2cccc([N+](=O)[O-])c2)cs1 | inactive
CCN(CC(=O)NCc1cccs1)S(=O)(=O)c1ccc(NC(C)=O)cc1 | inactive
O=[N+]([O-])c1ccc(O)c(/C=N/Nc2ccccc2[N+](=O)[O-])c1 | inactive
O=C(c1cc2nc(-c3ccccc3)cc(-c3ccccc3)n2n1)N1CCC2(CC1)OCCO2 | inactive
Cc1[nH]c2ccccc2c1C(=O)CN1CC(C)CC(C)C1 (stereo not given) | inactive
COCC(=O)N1CCc2ccc(NC(=O)c3ccccc3Cl)cc2C1 | inactive
CC1CC(=O)N(CC(=O)Nc2cccc(Cl)c2)c2ccccc2S1(=O)=O (stereo not given) | inactive
COc1cccc(NC(=O)Cn2c3ccccc3c3nc4n(c(=O)c32)CCS4)c1 | inactive
